Of roughly 8,800 targets only a part is listed; those with a hit were picked by preference. About 0.5% of all pairs of compound and target were hits.
Experiments:
Assay in all cases: log2 fold change, soluble protein after heating vs DMSO (PISA); higher = thermal stabilisation; K562 lysate, 10 uM; active = over 0.2 and 3.5 SD of the protein, either way, in both replicates (recomputed)
[1] = compound: C1=CC=C(C=C1)[C@H](COC2=CC3=C(C=C2)NC(=O)N3)NC(=O)C4=CC=CN(C4=O)CC5=CC(=C(C=C5)F)F
How it was run: (§1)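 Dounce homogenisation of K562 pellets in PBS pH 7.4 with 1 mM MgCl2 produced a crude extract, used at 1 mg/mL protein. Exposure to 10 μM compound lasted 30 min, and aliquots were then heated for 3 min across 48°C-58°C, pooled and brought to 0.5% NP-40 at 4°C. The supernatant after 21,000xg for 90 min was quantified by TMTpro 16plex LC-MS/MS with channel sums equalised. Duplicate values are given as log-two fold change in thermal stability relative to solvent controls.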

[2] = compound: CC1=C(SC2=C1C(=N[C@H](C3=NN=C(N32)C)CC(=O)N)C4=CC=C(C=C4)Cl)C
How it was run: as §1

[3] = compound: CC1=C2C(=CC=C1)N=C(N(C2=O)C3=CC=CC=C3C)CN4C=NC5=C(N=CN=C54)N
How it was run: as §1

[4] = compound: Cc1sc2c(c1C)C(c1ccc(Cl)cc1)=N[C@@H](CC(=O)OC(C)(C)C)c1nnc(C)n1-2
How it was run: as §1

[5] = compound: c1ccc([C@@H]2C[C@H]2NC2CCNCC2)cc1
How it was run: as §1

Measured: log2 fold change

DHFR (UniProt P00374)
Chain of UniProt P00374 (P00374 whole entry, looked up): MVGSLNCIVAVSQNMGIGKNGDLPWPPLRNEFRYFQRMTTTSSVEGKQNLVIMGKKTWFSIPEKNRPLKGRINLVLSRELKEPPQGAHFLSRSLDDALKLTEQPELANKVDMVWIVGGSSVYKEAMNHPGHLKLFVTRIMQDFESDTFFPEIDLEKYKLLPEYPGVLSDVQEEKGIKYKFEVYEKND
inactive: [1] -0.024 | [2] 0.024 | [3] 0.016 | [4] 0.031 | [5] 0.021

CLCN3 isoform 2 (UniProt P51790)
inactive: [1] 0.033 | [2] 0.017 | [3] 0.053 | [4] -0.015 | [5] 0.033

DARS (UniProt P14868)
Chain of UniProt P14868 (P14868 whole entry, looked up): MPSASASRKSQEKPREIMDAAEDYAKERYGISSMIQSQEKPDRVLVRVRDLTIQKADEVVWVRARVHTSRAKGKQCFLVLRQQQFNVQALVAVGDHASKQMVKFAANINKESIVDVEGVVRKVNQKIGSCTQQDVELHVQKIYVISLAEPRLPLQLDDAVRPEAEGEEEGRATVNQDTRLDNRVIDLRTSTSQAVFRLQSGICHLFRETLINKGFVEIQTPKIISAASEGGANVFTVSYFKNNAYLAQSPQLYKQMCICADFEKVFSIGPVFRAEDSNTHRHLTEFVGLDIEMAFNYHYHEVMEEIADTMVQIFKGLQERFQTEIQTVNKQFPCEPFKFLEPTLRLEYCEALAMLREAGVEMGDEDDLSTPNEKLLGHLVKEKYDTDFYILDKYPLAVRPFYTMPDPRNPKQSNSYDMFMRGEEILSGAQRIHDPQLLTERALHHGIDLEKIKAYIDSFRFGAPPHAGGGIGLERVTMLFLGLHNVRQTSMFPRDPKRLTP
inactive: [1] -0.01 | [2] 0.001 | [3] 0.037 | [4] 0.043 | [5] 0.025

CMIP (UniProt Q8IY22)
inactive: [1] -0.012 | [2] -0.006 | [3] -0.002 | [4] -0.029 | [5] 0.032

CYP24A1 (UniProt Q07973)
Chain of UniProt Q07973 (Q07973 whole entry, looked up): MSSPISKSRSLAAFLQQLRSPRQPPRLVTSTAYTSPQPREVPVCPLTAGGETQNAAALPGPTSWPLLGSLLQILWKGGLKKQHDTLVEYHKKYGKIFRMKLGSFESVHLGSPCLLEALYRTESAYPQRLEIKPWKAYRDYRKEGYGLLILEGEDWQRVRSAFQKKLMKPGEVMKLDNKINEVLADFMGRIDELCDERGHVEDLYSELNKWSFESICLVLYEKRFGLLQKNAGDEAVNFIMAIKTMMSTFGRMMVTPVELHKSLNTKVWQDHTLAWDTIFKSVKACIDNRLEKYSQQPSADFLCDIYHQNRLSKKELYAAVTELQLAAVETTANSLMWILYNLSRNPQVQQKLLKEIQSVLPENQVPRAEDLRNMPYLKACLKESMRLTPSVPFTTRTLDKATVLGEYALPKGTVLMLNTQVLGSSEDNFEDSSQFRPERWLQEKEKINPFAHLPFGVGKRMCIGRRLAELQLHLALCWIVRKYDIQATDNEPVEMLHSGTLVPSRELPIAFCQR
inactive: [1] 0.02 | [2] 0.142 | [3] 0.096 | [4] -0.136 | [5] -0.262

CHORDC1 (UniProt Q9UHD1)
inactive: [1] 0.025 | [2] 0.006 | [3] -0.01 | [4] 0.017 | [5] 0.037

CNP (UniProt P09543)
inactive: [1] -0.022 | [2] 0.001 | [3] 0.036 | [4] 0.016 | [5] 0.021

COG2 (UniProt Q14746)
inactive: [1] -0.038 | [2] -0.034 | [3] 0.054 | [4] 0.001 | [5] 0.009

DDX39A (UniProt O00148)
inactive: [1] -0.022 | [2] -0.018 | [3] 0.02 | [4] -0.016 | [5] 0

CSNK1D (UniProt P48730)
Chain of UniProt P48730 (P48730 whole entry, looked up): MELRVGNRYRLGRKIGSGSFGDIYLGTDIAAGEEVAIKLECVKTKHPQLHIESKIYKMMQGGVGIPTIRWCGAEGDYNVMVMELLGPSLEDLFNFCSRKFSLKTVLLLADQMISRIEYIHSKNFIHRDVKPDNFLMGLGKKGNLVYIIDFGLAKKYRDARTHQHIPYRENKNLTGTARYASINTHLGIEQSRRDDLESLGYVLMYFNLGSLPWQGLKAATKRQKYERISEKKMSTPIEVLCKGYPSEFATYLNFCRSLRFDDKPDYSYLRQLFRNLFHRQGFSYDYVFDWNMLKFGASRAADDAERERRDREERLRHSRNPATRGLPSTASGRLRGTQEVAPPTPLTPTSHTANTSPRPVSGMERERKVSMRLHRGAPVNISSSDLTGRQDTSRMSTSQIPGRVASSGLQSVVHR
inactive: [1] -0.027 | [2] 0.014 | [3] -0.127 | [4] -0.026 | [5] 0.025

DICER1 (UniProt Q9UPY3)
inactive: [1] 0.028 | [2] 0.006 | [3] 0.045 | [4] 0.029 | [5] -0.038

DNAH5 (UniProt Q8TE73)
inactive: [1] -0.019 | [2] 0.018 | [3] 0.007 | [4] -0.087 | [5] -0.216

COPZ1 isoform 4 (UniProt P61923)
inactive: [1] -0.101 | [2] -0.04 | [3] 0.06 | [4] 0.057 | [5] 0.096

DCP1A (UniProt Q9NPI6)
Chain of UniProt Q9NPI6 (Q9NPI6 whole entry, looked up): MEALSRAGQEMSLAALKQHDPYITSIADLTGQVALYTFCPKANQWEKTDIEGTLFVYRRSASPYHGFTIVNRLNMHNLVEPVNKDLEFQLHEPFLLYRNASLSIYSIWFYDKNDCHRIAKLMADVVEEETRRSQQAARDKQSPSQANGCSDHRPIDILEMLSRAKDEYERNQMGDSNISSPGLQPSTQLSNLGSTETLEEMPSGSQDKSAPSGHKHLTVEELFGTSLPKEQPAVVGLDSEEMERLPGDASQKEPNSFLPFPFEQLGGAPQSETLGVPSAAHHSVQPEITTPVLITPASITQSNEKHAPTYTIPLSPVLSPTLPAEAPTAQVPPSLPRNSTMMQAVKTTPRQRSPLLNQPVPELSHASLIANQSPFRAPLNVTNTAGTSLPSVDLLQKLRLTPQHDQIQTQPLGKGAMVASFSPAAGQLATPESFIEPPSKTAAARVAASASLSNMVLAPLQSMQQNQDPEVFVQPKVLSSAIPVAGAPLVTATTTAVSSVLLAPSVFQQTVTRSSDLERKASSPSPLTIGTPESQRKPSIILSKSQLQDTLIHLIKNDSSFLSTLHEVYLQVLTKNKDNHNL
inactive: [1] -0.011 | [2] -0.031 | [3] 0.025 | [4] 0.018 | [5] -0.026

CSNK2B (UniProt P67870)
inactive: [1] -0.02 | [2] 0.024 | [3] -0.068 | [4] 0.03 | [5] -0.016

CORO7 isoform 3 (UniProt P57737)
inactive: [1] -0.003 | [2] -0.006 | [3] 0.033 | [4] 0.018 | [5] 0.036

CSNK1E (UniProt P49674)
inactive: [1] -0.004 | [2] -0.072 | [3] -0.031 | [4] 0.031 | [5] -0.005

DENND4A isoform 2 (UniProt Q7Z401)
inactive: [1] -0.02 | [2] 0.028 | [3] -0.007 | [4] 0.039 | [5] -0.064

CLCN3 (UniProt P51790)
inactive: [1] 0.094 | [2] 0.014 | [3] 0.061 | [4] 0.063 | [5] 0.017

CPT1A (UniProt P50416)
inactive: [1] 0.042 | [2] 0.03 | [3] -0.004 | [4] 0.07 | [5] 0.011

CKAP5 (UniProt Q14008)
Chain of UniProt Q14008 (Q14008 whole entry, looked up): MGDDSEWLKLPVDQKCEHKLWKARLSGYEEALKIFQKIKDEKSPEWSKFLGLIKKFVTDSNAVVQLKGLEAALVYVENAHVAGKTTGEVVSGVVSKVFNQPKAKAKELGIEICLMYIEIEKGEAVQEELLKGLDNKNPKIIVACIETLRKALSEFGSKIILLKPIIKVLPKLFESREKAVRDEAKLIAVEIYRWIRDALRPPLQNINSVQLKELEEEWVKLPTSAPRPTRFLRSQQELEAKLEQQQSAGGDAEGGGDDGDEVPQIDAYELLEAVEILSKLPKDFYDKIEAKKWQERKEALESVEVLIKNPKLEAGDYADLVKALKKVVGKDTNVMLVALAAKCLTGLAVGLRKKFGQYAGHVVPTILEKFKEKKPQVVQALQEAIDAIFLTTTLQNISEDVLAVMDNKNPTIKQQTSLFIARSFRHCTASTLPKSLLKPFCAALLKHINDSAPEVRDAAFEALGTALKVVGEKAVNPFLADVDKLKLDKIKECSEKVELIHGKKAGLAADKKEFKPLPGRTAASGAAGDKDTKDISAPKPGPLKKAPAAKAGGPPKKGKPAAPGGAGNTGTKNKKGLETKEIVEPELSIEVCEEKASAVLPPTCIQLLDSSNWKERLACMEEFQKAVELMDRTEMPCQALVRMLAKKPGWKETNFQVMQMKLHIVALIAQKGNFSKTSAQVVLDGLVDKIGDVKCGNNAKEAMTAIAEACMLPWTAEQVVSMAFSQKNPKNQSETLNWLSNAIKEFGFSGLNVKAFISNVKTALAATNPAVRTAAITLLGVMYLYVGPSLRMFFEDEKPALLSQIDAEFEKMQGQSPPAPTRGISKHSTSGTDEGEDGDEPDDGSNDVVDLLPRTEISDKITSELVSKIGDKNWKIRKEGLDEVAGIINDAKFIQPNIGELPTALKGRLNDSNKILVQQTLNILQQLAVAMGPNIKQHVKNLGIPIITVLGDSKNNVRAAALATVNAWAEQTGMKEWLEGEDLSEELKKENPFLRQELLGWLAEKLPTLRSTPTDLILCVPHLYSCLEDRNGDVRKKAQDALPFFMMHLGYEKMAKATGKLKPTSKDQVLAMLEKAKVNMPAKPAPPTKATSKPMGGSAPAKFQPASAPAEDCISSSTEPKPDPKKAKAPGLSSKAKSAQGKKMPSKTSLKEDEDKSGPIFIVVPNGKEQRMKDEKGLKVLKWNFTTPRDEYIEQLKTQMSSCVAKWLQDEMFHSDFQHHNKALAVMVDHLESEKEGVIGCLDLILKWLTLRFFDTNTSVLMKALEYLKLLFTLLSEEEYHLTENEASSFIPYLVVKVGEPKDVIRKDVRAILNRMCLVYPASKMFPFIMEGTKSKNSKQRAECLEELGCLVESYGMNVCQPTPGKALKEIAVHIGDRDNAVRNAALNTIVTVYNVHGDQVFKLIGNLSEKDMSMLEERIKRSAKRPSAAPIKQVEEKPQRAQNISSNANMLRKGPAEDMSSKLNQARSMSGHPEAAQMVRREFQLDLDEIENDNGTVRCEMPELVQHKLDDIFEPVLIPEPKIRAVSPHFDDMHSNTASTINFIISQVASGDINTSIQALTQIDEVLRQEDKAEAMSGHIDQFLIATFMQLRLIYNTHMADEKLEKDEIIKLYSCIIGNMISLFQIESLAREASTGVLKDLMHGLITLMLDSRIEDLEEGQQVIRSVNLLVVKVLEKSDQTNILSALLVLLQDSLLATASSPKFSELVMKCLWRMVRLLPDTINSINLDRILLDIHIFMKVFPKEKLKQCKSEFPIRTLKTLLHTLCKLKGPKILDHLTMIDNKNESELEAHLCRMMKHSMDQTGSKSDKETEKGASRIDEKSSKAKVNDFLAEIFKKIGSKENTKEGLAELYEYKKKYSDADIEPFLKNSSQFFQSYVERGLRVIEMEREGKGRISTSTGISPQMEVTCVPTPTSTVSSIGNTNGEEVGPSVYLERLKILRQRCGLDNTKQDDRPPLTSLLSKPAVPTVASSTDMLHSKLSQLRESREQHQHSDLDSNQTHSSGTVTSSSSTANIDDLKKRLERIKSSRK
inactive: [1] -0.008 | [2] -0.019 | [3] 0.01 | [4] 0.014 | [5] 0.048

CNOT4 isoform 9 (UniProt O95628)
inactive: [1] -0.173 | [2] 0.081 | [3] -0.014 | [4] -0.066 | [5] -0.551

DLG3 isoform 2 (UniProt Q92796)
Chain of UniProt Q92796 (Q92796 whole entry, looked up): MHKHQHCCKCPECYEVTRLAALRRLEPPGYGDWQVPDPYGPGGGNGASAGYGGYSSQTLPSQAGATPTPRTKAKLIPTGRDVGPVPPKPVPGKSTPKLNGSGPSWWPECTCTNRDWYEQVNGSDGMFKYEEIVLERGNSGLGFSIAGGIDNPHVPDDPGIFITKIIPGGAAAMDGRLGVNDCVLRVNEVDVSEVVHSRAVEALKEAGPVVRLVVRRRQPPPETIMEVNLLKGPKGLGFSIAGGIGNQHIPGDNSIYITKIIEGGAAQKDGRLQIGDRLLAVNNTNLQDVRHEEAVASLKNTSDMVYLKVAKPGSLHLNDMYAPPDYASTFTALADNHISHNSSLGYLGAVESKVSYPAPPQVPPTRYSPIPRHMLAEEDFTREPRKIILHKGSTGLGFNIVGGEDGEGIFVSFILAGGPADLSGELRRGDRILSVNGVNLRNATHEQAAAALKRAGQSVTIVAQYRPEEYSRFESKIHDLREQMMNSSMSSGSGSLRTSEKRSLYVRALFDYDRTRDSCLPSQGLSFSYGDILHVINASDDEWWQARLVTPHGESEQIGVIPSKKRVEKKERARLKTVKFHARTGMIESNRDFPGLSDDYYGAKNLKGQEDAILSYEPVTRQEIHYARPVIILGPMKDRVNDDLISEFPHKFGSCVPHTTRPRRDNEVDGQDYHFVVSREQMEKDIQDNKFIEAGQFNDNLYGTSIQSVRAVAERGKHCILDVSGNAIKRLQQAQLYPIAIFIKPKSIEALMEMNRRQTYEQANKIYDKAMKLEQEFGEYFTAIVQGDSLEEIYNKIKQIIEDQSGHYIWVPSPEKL
inactive: [1] 0 | [2] -0.082 | [3] -0.085 | [4] 0.019 | [5] 0.048

DIAPH1 (UniProt H9KV28)
inactive: [1] 0.009 | [2] 0.023 | [3] 0.007 | [5] -0.117

DENND1B (UniProt Q6P3S1)
inactive: [1] 0.154 | [2] -0.205 | [3] -0.062 | [4] -0.182 | [5] 0.014

DOK1 (UniProt Q99704)
inactive: [1] 0.048 | [2] -0.024 | [3] -0.005 | [4] 0.064 | [5] -0.036

DOCK7 (UniProt Q96N67)
inactive: [1] 0.071 | [2] 0.095 | [3] -0.017 | [4] -0.011 | [5] 0.012

CSTF2 (UniProt P33240)
inactive: [1] -0.027 | [2] 0.021 | [3] 0.055 | [4] -0.032 | [5] 0.01

CINP isoform 3 (UniProt Q9BW66)
inactive: [1] -0.016 | [2] -0.042 | [3] 0.039 | [4] -0.157 | [5] -0.145

CNOT4 isoform 6 (UniProt O95628)
inactive: [1] -0.042 | [2] -0.02 | [3] -0.028 | [4] 0.051 | [5] -0.004

DPH5 isoform 5 (UniProt Q9H2P9)
inactive: [1] 0.047 | [2] -0.024 | [3] 0.021 | [4] -0.144 | [5] -0.118

CTPS1 (UniProt P17812)
inactive: [1] -0.02 | [2] -0.013 | [3] -0.029 | [4] -0.014 | [5] 0.023

CIAO2A (UniProt Q9H5X1)
inactive: [1] -0.049 | [2] 0.062 | [3] 0.023 | [4] -0.032 | [5] 0.064

CSNK2A2 (UniProt P19784)
inactive: [1] -0.02 | [2] -0.033 | [3] -0.213 | [4] 0.038 | [5] 0.015

DHCR7 (UniProt Q9UBM7)
inactive: [1] -0.107 | [2] 0.028 | [3] -0.031 | [4] -0.045 | [5] 0.091

DDX20 (UniProt Q9UHI6)
inactive: [1] -0.008 | [2] -0.064 | [3] -0.006 | [4] 0.027 | [5] 0.077

COG6 (UniProt Q9Y2V7)
inactive: [1] -0.023 | [2] 0.011 | [3] 0.029 | [4] -0.032 | [5] 0.069

CHMP4A isoform 2 (UniProt Q9BY43)
inactive: [1] 0.035 | [2] -0.009 | [3] 0.007 | [4] -0.022 | [5] -0.152

DMXL1 (UniProt Q9Y485)
inactive: [1] 0.011 | [2] 0.01 | [3] 0 | [4] -0.005 | [5] 0.016

CSDE1 isoform 4 (UniProt O75534)
inactive: [1] -0.012 | [2] -0.009 | [3] -0.017 | [4] 0.046 | [5] 0.04
